High-throughput results from PubChem BioAssay.
tim10-1 inh = growth inhibitors of tim10-1 mutant yeast, primary screen, luminescence, uHTS; AID 463190, 2010; 330,000 compounds, 2.2% hits; S. cerevisiae tim10-1 ts strain growth, BacTiter-Glo, 24 h; inhibition, % at 20 µM;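 active = inhibition of at least 40%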;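 note: mutant grown at 25 °C; 0% = DMSO wells with yeast and 100% = wells holding no yeast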
TIM10 inh = growth inhibitors of isogenic TIM10 control yeast, primary screen, counter-screen for tim10-1 yeast inhibitor project, luminescence, uHTS; S. cerevisiae TIM10 strain growth, BacTiter-Glo luminescence, 24 h; inhibition, % at 10 µM; 330,000 compounds, 1.4% hits;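 active = inhibition of 40% or more at the single tested concentration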;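 note: wild-type TIM10 isogenic control strain grown at permissive 25 °C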
EBI2 block = EBI2 receptor antagonists, beta-arrestin recruitment, primary screen, cell-based, luminescence, 7a,25-OHC stimulation, uHTS. 7a,25-OHC stimulated. inhibition, % at 5 µM. 360,000 compounds, 0.81% hits. AID 651636, 2012; in the data active = inhibition above about 38%;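 note: enzyme fragment complementation signal reports receptor beta-arrestin coupling in cells; 0% = agonist plus DMSO wells and 100% = wells without agonist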
Target sequence (P32249 whole entry, looked up, the tested form may be a part): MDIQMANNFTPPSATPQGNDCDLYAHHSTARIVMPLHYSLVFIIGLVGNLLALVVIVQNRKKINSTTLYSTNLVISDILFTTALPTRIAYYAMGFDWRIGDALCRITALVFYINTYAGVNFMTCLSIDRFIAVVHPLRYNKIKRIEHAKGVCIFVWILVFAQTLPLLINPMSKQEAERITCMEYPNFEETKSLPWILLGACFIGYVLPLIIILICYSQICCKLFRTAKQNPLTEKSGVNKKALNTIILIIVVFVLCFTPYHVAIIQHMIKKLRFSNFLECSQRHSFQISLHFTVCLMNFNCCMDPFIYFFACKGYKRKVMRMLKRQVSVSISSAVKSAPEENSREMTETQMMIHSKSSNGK
tim23-1 inh = growth inhibitors of tim23-1 mutant yeast, primary screen, luminescence, uHTS | AID 463212, 2010 | inhibition, % at 20 µM | S. cerevisiae tim23-1 growth, BacTiter-Glo luminescence, 24 h | 330,000 compounds, 1.3% hits;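 active = growth inhibition of the mutant yeast at or above 50%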;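 note: temperature-sensitive mutant grown at 25 °C; plate controls were DMSO-treated mutant yeast for no effect and medium wells lacking yeast for full effect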
PfHsp90 set2 = growth inhibition of PfHsp90-expressing yeast, primary screen, antimalarial PfHsp90 inhibitor project, S. cerevisiae, BacTiter-Glo luminescence, single point, set 2. BacTiter-Glo ATP, 48 h; yeast lacking PDR1 and PDR3 efflux regulators. inhibition, % at 9.4 µM. 310,000 compounds, 0.32% hits. AID 504621, 2011;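 active = every replicate shows inhibition above about 80%, whatever the replicate mean, limit read from the data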;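 note: 0% = DMSO neutral controls and 100% = 20 µM radicicol positive controls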
SKKanGAS inh = S. pyogenes SKKanGAS growth inhibitors in kanamycin, primary screen, streptokinase expression inhibitor project, SKKanGAS strain, BacTiter-Glo luminescence; 6 h; inhibition, % at 7.5 µM; 300,000 compounds, 1.3% hits; AID 1662, 2009;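 active = mean replicate score, as percent of positive control median, at least 50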;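 note: strain carries kanamycin resistance gene driven by streptokinase promoter and grows in 40 µg/ml kanamycin; loss of luminescence reflects streptokinase promoter inhibition or plain growth inhibition; 0% = median of DMSO wells and 100% = positive control at its reference dose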
tim10-1 conf = growth inhibitors of tim10-1 mutant yeast, confirmation, single concentration, luminescence, S. cerevisiae; shares compounds with tim10-1 inh; S. cerevisiae tim10-1 ts strain growth, BacTiter-Glo, 24 h; inhibition, % at 20 µM; 7,400 compounds, 56% hits; AID 463213, 2010;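 active = inhibition of yeast growth at or above a set limit in either of two repeat tests at 20 µM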;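 note: tim10-1 mutant grown at permissive 25 °C to find synthetic lethal compounds; 0% = DMSO yeast wells and 100% = medium wells without yeast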
tim10 confirm = growth inhibitors of wild-type TIM10 yeast, confirmation, counter-screen for tim10-1 synthetic lethality project, single concentration, luminescence, S. cerevisiae; AID 463215, 2010; 4,600 compounds, 63% hits; inhibition, % at 10 µM; S. cerevisiae tim10 strain growth, BacTiter-Glo luminescence, 24 h; shares compounds with TIM10 inh;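 active = inhibition of yeast growth at or above a set limit in either of two replicates at 10 µM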;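 note: this counterscreen used the strain with wild-type TIM10; 0% = yeast with DMSO and 100% = medium wells lacking yeast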
Numbers without * were called inactive; ? = inconclusive; · = no result given. Rows were chosen to be rich in hits. Some 4.7% of all compounds tested hit in one or more screens of this group.

SMILES	tim10-1 inh	TIM10 inh	EBI2 block	tim23-1 inh	PfHsp90 set2	SKKanGAS inh	tim10-1 conf	tim10 confirm
CC1=CC(=O)C=C(C)C1=NOC(=O)c1cccc([N+](=O)[O-])c1	17.1	-1.1	-5.6	2.1	·	3.8	·	·
CCc1ccc(/C=N/n2c(C3CCCCC3)n[nH]c2=S)cc1	9.7	20.9	19.2	39.7	-11.0	?	·	·
CCCOc1ccc(CN(CCC#N)C(=S)NC(=O)c2ccccc2)cc1	47.7*	42.9*	3.5	42.2	-84.8	43.9	34.8*	-13.8
ClC(Cl)c1nnc(-c2ccccc2)c(-c2c[nH]c3ccccc23)n1	24.3	15.3	14.9	23.1	-10.8	11.3	·	·
Clc1ccc(Nc2nc(C3CC3)cs2)cc1	53.7*	43.1*	11.4	47.9	-18.0	11.4	48.8*	19.6
Cn1nc(C(F)(F)F)c2cc(NC(=O)OCc3ccc(F)cc3)sc21	57.8*	56.2*	22.4	-6.4	-15.5	0.0	48.8*	54.0*
COC(=O)C1(Cc2ccccc2)NC(c2ccc(F)cc2)C2C(=O)N(C)C(=O)C21 (configuration not stated)	18.7	5.3	5.1	23.2	-4.6	4.2	·	·
COc1cc(OC)cc(-c2sc3ccc(OC)cc3c2C#CC2(N)CCCCC2)c1	43.6*	44.7*	4.3	12.3	-2.3	·	18.2	26.4
O=C(c1ccco1)N1CCN(Cc2cn[nH]c2-c2ccc(F)cc2F)CC1	8.6	-3.1	-3.5	-2.0	-8.4	8.7	·	·
Cc1ccc(N(CC(=O)Nc2cccc(C)c2)S(=O)(=O)c2cccc3nonc23)cc1	42.3*	44.2*	-7.2	18.5	-9.7	8.3	33.2*	38.7*
C/C(=N\OC(=O)c1ccc(F)cc1)c1ccc(F)c(F)c1	-7.5	9.2	4.3	4.7	-17.2	7.2	·	·
N/C(Cc1ccc(Cl)cc1Cl)=N\OC(=O)c1ccccc1	65.1*	86.4*	-2.7	20.4	·	10.0	24.3	84.5*
O=C(Nc1ccc(S(=O)(=O)N2CCCCC2c2cccnc2)cc1)c1ccccc1F (configuration not stated)	52.4*	58.7*	16.8	11.5	-2.7	2.7	47.0*	42.7*
Cc1ccccc1Nc1c(N)c(=O)oc2ccccc12	19.4	16.4	-1.6	18.7	-1.7	-6.1	·	·
CCC(=NCc1ccco1)c1c(C(F)(F)F)[nH]n(-c2nc3ccccc3s2)c1=O	64.6*	44.2*	11.6	18.5	16.9	12.2	62.5*	41.0*
CCCCCCCC(=O)N/N=C/c1ccc([N+](=O)[O-])o1	55.2*	49.4*	-12.9	43.1	·	-0.6	56.3*	26.1
Cc1c(-c2cccc(Cl)c2)nc2ccccc2c1C(=O)OCC(=O)Nc1ccc2c(c1)OCO2	5.8	7.9	7.0	14.9	-13.3	38.1	·	·
Cc1ccc(C(c2nnnn2CCc2ccccc2)N2CCC(C)CC2)cc1 (configuration not stated)	44.9*	46.9*	10.4	44.3	-0.5	7.6	35.9*	-4.2
N/C(=N\OC(=O)CC1CCCCC1)c1cccc(Br)c1	62.1*	73.0*	-4.1	41.0	-6.6	6.3	66.9*	61.9*
CCN1/C(=C/C=C/c2oc3ccc(-c4ccccc4)cc3[n+]2CC)Oc2ccc(-c3ccccc3)cc21	61.3*	62.9*	-9.6	-54.3	54.6	92.6*	-6.3	42.2*
Cc1cccc(OCCC(=O)Nc2ccc(Cl)cc2F)c1	-7.8	-5.0	7.5	19.6	-5.9	-0.1	·	·
O=C(c1ccco1)N1CCN(Cc2cccc([N+](=O)[O-])c2)CC1	5.4	-5.5	-9.8	0.9	7.2	-2.9	·	·
O=C(NNc1c([N+](=O)[O-])cc(C(F)(F)F)cc1[N+](=O)[O-])c1ccco1	0.8	2.1	-0.6	10.8	13.6	0.3	·	·
O=C(CCl)N(c1ccc(Cl)cc1)c1c[nH]c2ccccc12	44.0*	41.2*	7.5	40.4	14.7	16.6	36.4*	27.9*
CCOC(=O)c1cn(Cc2ccc(Br)cc2)nn1	25.1	5.6	0.4	16.5	·	-5.2	·	·
SMILES	tim10-1 inh	TIM10 inh	EBI2 block	tim23-1 inh	PfHsp90 set2	SKKanGAS inh	tim10-1 conf	tim10 confirm
N/C(Cc1ccc(Cl)cc1Cl)=N\OC(=O)Cc1ccc(Cl)cc1	62.1*	85.3*	-7.8	46.7	7.9	-13.8	54.6*	5.0
N#CCOc1coc(CN2CCN(c3ccccc3)CC2)cc1=O	9.0	0.5	-1.6	13.6	27.8	6.2	·	·
CC1(C(=O)NS(=O)(=O)c2ccccc2)CCN1C(=O)CCc1ccccc1 (configuration not stated)	·	·	-8.4	·	·	·	·	·
O=[N+]([O-])c1ccc(-c2nc(-c3cccs3)c(-c3cccs3)[nH]2)cc1	64.5*	68.8*	30.2	15.0	-5.8	?	52.0*	60.8*
O=C(NC(=S)Nc1ccc2c(c1)OCO2)c1ccccc1	-3.7	18.0	3.4	12.2	-6.0	2.7	·	·
O=C(COC(=O)c1ccc2ncsc2c1)Nc1ncc(Cl)cc1Cl	12.4	-1.0	-10.7	13.7	9.0	-12.7	·	·
Cc1cccc(Cn2nnc3c2C(=O)c2ccccc2C3=O)c1	42.3*	52.4*	-4.9	31.4	-35.4	-6.5	27.0	32.9*
O=C(NC1CCCCC1)C(c1ccncc1)N(Cc1ccccc1)C(=O)c1ccc(-c2ccccc2)[nH]1 (configuration not stated)	2.0	-4.9	14.6	3.3	-43.9	28.1	·	·
CC(c1ccccc1F)n1cc(C(=O)NCCCc2nc3ccccc3[nH]2)nn1 (configuration not stated)	21.8	5.7	15.0	19.9	15.1	4.9	·	·
Cc1ccc([C@@H]2CC(=O)[C@@H]3CN(S(=O)(=O)c4ccc(C)cc4)[C@H](c4ccc(Cl)cc4)C[C@@H]3N2S(=O)(=O)c2ccc(C)cc2)cc1	·	·	6.0	·	·	·	·	·
CCOC(=O)c1c(NC(C)=O)sc2c(O)cccc12	45.2*	49.6*	-0.9	16.8	-7.8	-7.1	17.2	38.1*
O=C(Nc1cccc(Cl)c1)c1ccc2c(c1)OCCO2	49.9*	60.2*	-2.3	49.5	26.8	-7.6	40.0*	71.5*
O=Nc1c(O)n(Cc2ccc(Cl)cc2Cl)c2ccccc12	51.9*	41.6*	-12.2	38.2	6.3	11.6	18.5	39.0*
COc1ccc(NS(=O)(=O)c2ccc(SC)cc2)cc1	18.5	-6.9	1.2	19.7	-0.6	-0.4	·	·
